Bioassay records as filed in PubChem BioAssay.
Hits are enriched below; roughly 3.9% of the tested compounds scored in any of these assays.
esBAF inh = blocks esBAF chromatin remodeling in mouse ES cells | Bmi1-luciferase knock-in reporter, 24 h; 100% = twice the neutral-well signal | reporter increase, % at 12.5 µM | actives 2% (n = 350,000) | AID 602393; in the data active = activation above about 40%; inconclusive = no clear call, values can overlap the other calls;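 also: a rise in the Bmi1 reporter signal indicates esBAF inhibition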
MITF act = increases MITF-driven TRPM1 promoter luciferase signal. actives 0.75% (n = 300,000). SK-MEL-5 TRPM1-promoter luciferase, 24 h; % of positive control, neutral wells = 0. activation, % at 12.5 µM;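 active = mean activation of at least 80% with every replicate also reaching 80%; inconclusive = mean reaches 80% but some replicate falls short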
HSF1 inhib = HSF1 inhibition | NIH3T3-HGL HSE-luciferase, MG132-induced, luminescence 8 h; hits give low values | activity change, negative = inhibition, % at 7.5 µM (by protocol) | actives 0.77% (n = 300,000) | AID 2098;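 active = more than half of replicate wells show activity change below -50%, luminescence cut by over half; inconclusive = some wells, but at most half, below -50%; inactive = no replicate well below -50%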;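 also: luciferase reports HSF-1 transcriptional activity via heat shock element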
HSF1 activator = increases HSF-1 driven luciferase reporter signal; NIH3T3-HGL HSF-1 luciferase reporter, MG132, 8 h; 100% = twice DMSO control signal; actives 1.7% (n = 300,000); activation, % at 9 µM;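 active = mean replicate activation of at least 50% with a set share of replicates each reaching 50%; inconclusive = only one of those two conditions met; inactive = mean below 50% and too few replicates reaching it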
Wnt bcat act = activates Wnt/beta-catenin signaling in a reporter cell assay | activator, plate reader | activation, % at 9.35 µM | actives 1.2% (n = 300,000) | AID 743398; in the data active = activation above about 30%, passing the limit was not always enough; inconclusive = no clear call, values can overlap the other calls
Each line names hits and unclear results; the compound was inactive in the other large screens.

OC[C@@H]1[C@@H](c2ccc(/C=C/c3ccccc3)cc2)[C@H]2CN(Cc3ccncc3)CCCCN12	none (no result: MITF act, HSF1 inhib, HSF1 activator, Wnt bcat act)
Cc1cc(C)n(-c2ccc(C(=O)Nc3ccc4c(c3)OCO4)cc2)n1	esBAF inh 68
CCS(=O)(=O)Nc1ccc2c(c1)C(=O)N(C)C[C@@H](OC)[C@@H](C)CN(CCC(F)(F)F)[C@@H](C)CO2	none (no result: MITF act, HSF1 inhib, HSF1 activator, Wnt bcat act)
CCCN1[C@@H]2Cn3c(ccc(C4=CCCC4)c3=O)[C@H]1[C@@H](C(=O)NCc1ccccn1)[C@@H]2CO	none (no result: MITF act, HSF1 inhib, HSF1 activator, Wnt bcat act)
O=C(C[C@H]1C=C[C@H](NC(=O)Cc2ccccn2)[C@H](CO)O1)NCCc1ccncc1	none (no result: MITF act, HSF1 inhib, HSF1 activator, Wnt bcat act)
Cc1noc(C)c1NC(=O)N(C)C[C@H]1Oc2ncc(C#CC(C)C)cc2C(=O)N([C@@H](C)CO)C[C@H]1C	none (no result: MITF act, HSF1 inhib, HSF1 activator, Wnt bcat act)
Nc1nnc(SCc2ccc([N+](=O)[O-])cc2)s1	none (no result: esBAF inh)
COc1ccc(C(=O)O/N=C(\N)c2ccccc2)c(OC)c1	none (no result: esBAF inh)
CCN(CC)CCOC(=O)c1ccc(N)cc1	HSF1 inhib -78
CC(C)NC(=O)Nc1ccc2c(c1)C(=O)N([C@H](C)CO)C[C@@H](C)[C@@H](CN(C)C(=O)C1CCCCC1)OCCCC[C@@H](C)O2	none (no result: MITF act, HSF1 inhib, HSF1 activator, Wnt bcat act)
COc1cccc(C(=O)Nc2ccc3c(c2)OC[C@@H](C)N(CC2CC2)C[C@@H](C)[C@@H](OC)CN(C)C3=O)c1	none (no result: MITF act, HSF1 inhib, HSF1 activator, Wnt bcat act)
Cc1nc(-c2noc(-c3ccccc3Cl)n2)c(C(F)(F)F)o1	esBAF inh 47.5, MITF act 83.1
COc1ccc(C(=O)OCCc2ccc(O)cc2)cc1	esBAF inh 50, MITF act 130
O=c1c(-c2ccc3c(c2)OCCO3)coc2cc(OC3OC(CO)C(O)C(O)C3O)ccc12 (centres undefined)	MITF act 93.8, Wnt bcat act 41.5
C[C@H](CO)N1C[C@H](C)[C@H](CN(C)CC2CC2)Oc2cc(-c3cncnc3)ccc2S1(=O)=O	none (no result: MITF act, HSF1 inhib, HSF1 activator, Wnt bcat act)
Cc1ccc(N=C2SC(C(=O)NCCc3ccccc3)CC(=O)N2C)cc1C (centres undefined)	HSF1 activator 70 (no result: esBAF inh)
O=C(N/N=C/C(Cl)=C\c1ccccc1)c1ccco1	Wnt bcat act 57 (no result: esBAF inh, MITF act)
N#Cc1c(-c2ccc(Cl)cc2)ccn2nc(C3CCCCC3)nc12	MITF act 90 (no result: esBAF inh)
O=C(COC(=O)/C=C/c1cccc([N+](=O)[O-])c1)NCc1ccco1	HSF1 activator 200 (no result: esBAF inh)
O=C(CSC1=NCCN1)Nc1ccccc1[N+](=O)[O-]	none (no result: esBAF inh)
COc1cccc(NC(=O)N[C@H]2CC[C@@H](CC(=O)NCc3ccccn3)O[C@@H]2CO)c1	none (no result: MITF act, HSF1 inhib, HSF1 activator, Wnt bcat act)
COc1cc(/C=C(/C(=O)c2cccs2)c2nc3ccccc3[nH]2)cc(OC)c1O	esBAF inh 101, HSF1 activator 351 (no result: MITF act, Wnt bcat act)
CCNC(=S)N/N=C/c1cc(C)n(-c2ccc(Cl)cc2)c1C	MITF act 86 (no result: esBAF inh)
CN(C)c1cccc(C(=O)Nc2cccc(S(=O)(=O)NC3=NCCC3)c2)c1	esBAF inh 54.8
O=S(=O)(NCC1COc2ccccc2O1)c1ccc2ccccc2c1 (centres undefined)	none (no result: esBAF inh)
CC(=O)Nc1cccc2c1Cc1ccccc1-2	esBAF inh 51 (no result: MITF act, Wnt bcat act)
COc1ccc(C(C(=O)NC2CCCC2)N(Cc2ccccc2)C(=O)c2snc(C(N)=O)c2N)cc1OC (centres undefined)	HSF1 activator 52
CC(=O)N1[C@@H]2Cn3c(ccc(-c4ccccc4F)c3=O)[C@H]1[C@@H](C(=O)N1CCOCC1)[C@@H]2CO	none (no result: MITF act, HSF1 inhib, HSF1 activator, Wnt bcat act)
Cc1ccc(NC(=O)c2c(Cl)n(C)c3ccccc23)cc1	esBAF inh 67.1, HSF1 activator 71.7 (no result: Wnt bcat act)
O=[N+]([O-])c1cccc(N=NNc2cccc([N+](=O)[O-])c2)c1	none (no result: esBAF inh, MITF act, HSF1 inhib, HSF1 activator)
CC(/C=C/c1ccc(N(C)C)cc1)=N/N=C1/NC(=O)CC(C(=O)Nc2ccc(Cl)cc2)S1 (centres undefined)	none (no result: esBAF inh, Wnt bcat act)
O=C(N[C@H]1CC[C@@H](CCNS(=O)(=O)c2ccc(F)cc2)O[C@@H]1CO)c1cccnc1	none (no result: MITF act, HSF1 inhib, HSF1 activator, Wnt bcat act)
O=C(NCC[C@H]1CC[C@@H](NS(=O)(=O)Cc2ccccc2)[C@@H](CO)O1)C1CCC1	none (no result: MITF act, HSF1 inhib, HSF1 activator, Wnt bcat act)
O=C(C[C@@H]1C[C@@H]2c3cc(NC(=O)C4CCOCC4)ccc3O[C@@H]2[C@H](CO)O1)NCCc1ccccc1	none (no result: MITF act, HSF1 inhib, HSF1 activator, Wnt bcat act)
Cc1noc(C)c1S(=O)(=O)Nc1ccc2c(c1)C(=O)N([C@@H](C)CO)C[C@H](C)[C@@H](CN(C)S(=O)(=O)c1cccs1)O2	none (no result: MITF act, HSF1 inhib, HSF1 activator, Wnt bcat act)
COCCCNC(=O)CS(=O)(=O)Cc1nc(-c2cccc(OC)c2)oc1C	none (no result: MITF act, Wnt bcat act)
COc1ccc(Cl)cc1C(=O)NCC(=O)OCc1ccccc1	HSF1 inhib -52
Cc1cc(C2=NNC(=NC3CC3)SC2)c(C)n1-c1ccccc1F	HSF1 inhib -68 (no result: esBAF inh)
COc1cc(/C=C/C(=O)c2ccc(C)c([N+](=O)[O-])c2)cc(OC)c1O	HSF1 activator 128.0 (no result: esBAF inh)
CO[C@@H]1CN(C)C(=O)c2cc(NS(C)(=O)=O)ccc2OC[C@H](C)N(C(=O)c2ccc3c(c2)OCO3)C[C@@H]1C	none (no result: MITF act, HSF1 inhib, HSF1 activator, Wnt bcat act)
O=C(O)CSc1nnc2c(n1)[nH]c1ccccc12	none (no result: esBAF inh)
CC=Cc1ccc2n(c1=O)C[C@H]1[C@H](CO)[C@@H](C(=O)NCC3CC3)N(Cc3ccccn3)[C@@H]21 (mixture of isomers)	none (no result: MITF act, HSF1 inhib, HSF1 activator, Wnt bcat act)
COc1ccc(CCN2CCCC(CN(C)C(=O)c3ccoc3)C2)cc1 (centres undefined)	esBAF inh 62, Wnt bcat act inconclusive
C[C@H](CO)N1C[C@H](C)[C@H](CN(C)C(=O)C2CC2)Oc2cc(-c3cccc(F)c3)ccc2S1(=O)=O	none (no result: MITF act, HSF1 inhib, HSF1 activator, Wnt bcat act)
O=C(COc1ccccc1-c1ccccc1)NN=C1CCCC1	none (no result: esBAF inh, HSF1 inhib, HSF1 activator)
CCC1CCc2c(sc(NC(=O)c3cccnc3)c2C(N)=O)C1 (centres undefined)	esBAF inh 38
Cc1ccc(C)n1NC(=O)c1ccccc1O	HSF1 inhib -85 (no result: Wnt bcat act)
O/N=C/c1ccc(OCc2ccccc2)c(Cl)c1	HSF1 activator 58 (no result: esBAF inh, Wnt bcat act)
O=C(C[C@H]1C[C@@H]2c3cc(NC(=O)c4ccc5c(c4)OCO5)ccc3O[C@@H]2[C@@H](CO)O1)NCC(F)(F)F	none (no result: MITF act, HSF1 inhib, HSF1 activator, Wnt bcat act)
O=C(Nc1ccn(Cc2ccccc2F)n1)c1ccc(COc2cccc(Br)c2)cc1	HSF1 activator 52 (no result: esBAF inh, Wnt bcat act)
Cc1ccc(-c2cc(C(=O)N3CCOCC3)c3cc(C)ccc3n2)cc1	Wnt bcat act 31
COc1ccc(S(=O)(=O)N(C)C[C@@H]2OCCCC[C@@H](C)Oc3ccc(NC(=O)CCCN(C)C)cc3C(=O)N([C@H](C)CO)C[C@@H]2C)cc1	none (no result: MITF act, HSF1 inhib, HSF1 activator, Wnt bcat act)
CCCNC(=O)N[C@@H]1C=C[C@@H](CC(=O)NCCc2ccccc2)O[C@@H]1CO	none (no result: MITF act, HSF1 inhib, HSF1 activator, Wnt bcat act)
COc1cc(/C=C(\C#N)C(=O)Nc2cccc(C(=O)O)c2)ccc1OCc1ccc(C)cc1	MITF act 91 (no result: esBAF inh)
O=C(O)C1C2CCCCC2=C2CCCCC2C1C(=O)O (centres undefined)	Wnt bcat act 90
COc1ccc(N/C=C2\C(=O)CCc3c2oc2cc(Cl)c(O)c(Cl)c32)cc1	HSF1 activator 62
CCCNC(=O)N[C@@H]1CC[C@@H](CCNS(=O)(=O)c2cccc(F)c2)O[C@@H]1CO	none (no result: MITF act, HSF1 inhib, HSF1 activator, Wnt bcat act)
CC1CN(C(=O)/C=C/c2ccc([N+](=O)[O-])s2)CC(C)O1 (centres undefined)	none (no result: esBAF inh, HSF1 inhib, HSF1 activator)
CN(C)c1ccc(/C=N/NC(=O)c2cccc(N3CCCC3=O)c2)cc1	HSF1 inhib -81.7 (no result: esBAF inh)
COc1ccc(/[N+]([O-])=C/c2ccoc2)cc1	esBAF inh 80, MITF act 106, Wnt bcat act 41 (no result: HSF1 inhib, HSF1 activator)
C[C@H](CO)N1C[C@H](C)[C@H](CN(C)S(C)(=O)=O)OCCCC[C@H](C)Oc2ccc(NC(=O)c3ccncc3)cc2C1=O	none (no result: MITF act, HSF1 inhib, HSF1 activator, Wnt bcat act)
CN(C(=O)CSc1nc2ccccc2o1)C1CCCCC1	MITF act inconclusive, Wnt bcat act 57.1 (no result: HSF1 inhib, HSF1 activator)
